Test results as given in PubChem BioAssay AID2685 (National Center for Advancing Translational Sciences (NCATS), 2010).
In all, about 320,000 compounds went through this assay and about 2,100 (0.66%) were called active. Not shown: some 53% with an inconclusive outcome. Calls come from the whole dose curve; as a rule, active = well fitted inhibition curve with a large enough effect in the signal ratio, with a control signal flat (not every such curve was filed as active); inconclusive = small, poorly fitted or top-dose-only effect, or effect the other way, or a change in a side signal; inactive = flat fitted curve, though single readings scatter; the % refers to the signal ratio. This excerpt belongs to a sample that is enriched for actives.
Potency is the fitted concentration of half-maximal effect.

Assay: qHTS Assay for Lipid Storage Modulators in Drosophila S3 Cells;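 for cell number change: cells counted by Cell Tracker Red CMTPX staining in the red channel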
Conditions: BODIPY lipid droplet fluorescence, 18-24 h, cells fed with added oleic acid; cell number change: measured here: cell count max response; series mostly up to 46.1 µM
How it was run: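 Drosophila S3 cells got compounds at several concentrations plus oleic acid (400 uM solution). Laser-scanning cytometry with 488 nm excitation read lipid droplets at 500-530 nm and cells at 575-640 nm. Percent activity was relative to 20 uM Triacsin C.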
With `O=C(NCCC1=CCCCC1)c1ccc(-n2cncn2)c([N+](=O)[O-])c1` the Potency was “inactive” and the cell number change was -27%. In the case of `COc1ccc(C2C(C(=O)NCc3cccnc3)c3ccccc3C(=O)N2C)cc1OC` (configuration not stated), the Potency is reported as 2.59 µM (active) and the cell number change is reported as -17.1%. With `O=C(O)c1cccc(Nc2c([N+](=O)[O-])c(=O)oc3ccccc23)c1` the Potency was “inactive” and the cell number change was 3.37%. In the case of `Cc1ccc(/C=C2\SC(=S)N(CCCC(=O)NNC(=O)c3ccccc3O)C2=O)cc1`, the Potency is reported as “inactive” and the cell number change is reported as 17.7%. For `CC1CC(C)CN(CCCNC(=O)C2CCCN(c3nnc(N4CCCC4=O)s3)C2)C1` (configuration not stated), the Potency was “inactive” and the cell number change was 2.76%. With `N#C/C(=C/c1ccccc1[N+](=O)[O-])c1nnc2n1CCCCC2` the Potency was “inactive” and the cell number change was 5.26%. For `Cc1cc(C)cc(Oc2ccc(C(F)(F)F)cc2C#N)c1`, the Potency was “inactive”. With `O=C(c1cccc(COc2cccc3ccccc23)c1)N1CCCC1` the Potency was “inactive” and the cell number change was -5.05%. For `Nc1nc(C2CCCN2S(=O)(=O)c2ccc(Cl)cc2)cs1` (configuration not stated), the Potency was “inactive” and the cell number change was -2%. In the case of `COc1ccc(N(CC(=O)NCc2ccco2)S(=O)(=O)c2ccccc2)cc1`, the Potency is reported as “inactive” and the cell number change is reported as 3.25%. With `COc1cccc(C2=NOC(C(=O)Nc3ccc(OC)c(OC)c3)C2)c1` (configuration not stated) the Potency was 11.6 µM (active). In the case of `CCN=C1S/C(=C/c2ccc(-c3ccc(F)cc3)o2)C(=O)N1CC`, the Potency is reported as 18.4 µM (active) and the cell number change is reported as 4.49%. With `CCCCCCCCCCOC(=O)C[N+](C)(C)C/C=C(/C)Cl` the Potency was 2.06 µM (active) and the cell number change was -24.8%. For `O=C(O)CCCC(=O)Nc1ccccc1C(=O)N1CCCC1`, the Potency was 4.61 µM (active) and the cell number change was 0.517%. For `O=C(C1=C(O)C(=O)N(CC2CCCO2)C1c1ccc(Cl)cc1)c1ccco1` (configuration not stated), the Potency was “inactive” and the cell number change was 18.3%. For `O=C(O)CC(NC(=O)c1ccco1)c1ccco1` (configuration not stated), the Potency was “inactive” and the cell number change was 3.18%. In the case of `Cc1ccccc1OCC(=O)OCC(=O)N1CCCc2ccccc21`, the Potency is reported as “inactive”. In the case of `CC(=O)N1CCN(c2nc3ccc([N+](=O)[O-])cc3s2)CC1`, the Potency is reported as “inactive” and the cell number change is reported as -3.82%. In the case of `COc1ccccc1CN1CCN(C(CC(C)C)c2nnnn2Cc2cccs2)CC1` (configuration not stated), the Potency is reported as “inactive”. With `CC(=O)C1=C(O)C(=O)N(Cc2ccccc2)C1c1ccc(F)cc1` (configuration not stated) the Potency was “inactive” and the cell number change was -7.48%. With `CCCS(=O)(=O)N1CCC(C(=O)NCC2CCCO2)CC1` (configuration not stated) the Potency was “inactive”. With `CCOC(=O)C1=CN(c2cccc(F)c2)C=C(C(=O)OCC)C1c1cc(OC)c(O)c([N+](=O)[O-])c1` the Potency was “inactive”. In the case of `O=c1[nH]n2cc(-n3cc([N+](=O)[O-])cn3)cnc2c1Br`, the Potency is reported as “inactive”. In the case of `Cc1ccc(CSCC(=O)N(C)CC(=O)Nc2ccc(Cl)c(Cl)c2)cc1`, the Potency is reported as “inactive” and the cell number change is reported as 1.04%. In the case of `COc1ccc(-n2ncc(C(=O)NC3CC3)c2C2CCN(C(=O)OC(C)(C)C)CC2)cc1`, the Potency is reported as 9.2 µM (active) and the cell number change is reported as -6.59%. For `CCc1ccc(-c2cc(C)no2)cc1S(=O)(=O)N1CCN(c2ccccc2OC)CC1`, the Potency was “inactive” and the cell number change was 23.3%. For `Cc1cc2ncn(-c3ncnc4sc5c(c34)CCCC5)c2cc1C`, the Potency was “inactive” and the cell number change was 8.27%. In the case of `NC(=O)c1c(NC(=O)c2ccc(F)cc2)sc2c1CCC2`, the Potency is reported as 4.61 µM (active) and the cell number change is reported as 5.61%. In the case of `CC(C)Cn1c(CCNC(=O)c2ccco2)nc2ccccc21`, the Potency is reported as 3.66 µM (active). With `Cc1nn(CCCC(=O)NCc2ccc(Cl)cc2)c(C)c1[N+](=O)[O-]` the Potency was “inactive”. In the case of `COc1ccc(S(=O)(=O)N2CCC(C(=O)N[C@H](C(=O)N3CCCC3)C(C)C)CC2)cc1`, the Potency is reported as “inactive”. With `Cc1[nH]n(-c2ccccc2)c(=O)c1C(=O)c1ccc([N+](=O)[O-])cc1` the Potency was “inactive” and the cell number change was 5.62%. In the case of `CC(=O)c1cn(CC(=O)NCC2CCCO2)c2ccccc12` (configuration not stated), the Potency is reported as “inactive” and the cell number change is reported as 3.78%. With `O=C(NCc1ccccc1)C1C2C=CC3(CN(Cc4cccnc4)C(=O)C13)O2` (configuration not stated) the Potency was “inactive” and the cell number change was -20%. In the case of `O=C(CSc1ncnc2c1nnn2Cc1ccccc1)NC1CCCC1`, the Potency is reported as “inactive” and the cell number change is reported as -1.92%. With `COc1ccc(S(=O)(=O)N2CCC(C(=O)NCc3cccc(OC)c3)CC2)cc1` the Potency was “inactive” and the cell number change was 29.1%. In the case of `CC(C)(C)c1ccc(OCCC(=O)OCC(=O)Nc2cccnc2Cl)cc1`, the Potency is reported as “inactive” and the cell number change is reported as -11.9%. With `O=C(c1ccc(CS(=O)c2cccc(Cl)c2)o1)N1CCOCC1` (configuration not stated) the Potency was “inactive” and the cell number change was -42.8%. In the case of `CC(=O)c1ccc(NC(=O)CN(C)CC(=O)Nc2cccc(F)c2)cc1`, the Potency is reported as “inactive” and the cell number change is reported as 10.5%. With `CCC(C)NC(=O)CC(NS(=O)(=O)c1ccc(NC(C)=O)cc1)C(C)C` (configuration not stated) the Potency was “inactive” and the cell number change was 10.4%. In the case of `CCN(CC)S(=O)(=O)c1cccc(-c2nnc(SCC(=O)c3cc(C)n(C4CC4)c3C)o2)c1`, the Potency is reported as “inactive” and the cell number change is reported as 13.6%. In the case of `CCOC(=O)N=S(N)(=O)c1ccccc1` (configuration not stated), the Potency is reported as 14.6 µM (active) and the cell number change is reported as -1.15%. In the case of `COc1ccccc1NC(=O)Cc1cccc2ccccc12`, the Potency is reported as “inactive” and the cell number change is reported as -14.6%. With `CC(C)CC(OC(=O)c1nsc(Cl)c1Cl)C(=O)NCc1cccs1` (configuration not stated) the Potency was “inactive” and the cell number change was -3.42%. In the case of `Cc1ccc(S(=O)(=O)Nc2ccc(-n3cnnn3)cc2)cc1`, the Potency is reported as “inactive” and the cell number change is reported as 12.5%. For `Cc1cccc(NC(=O)NCC(c2ccc(F)cc2)N2CCN(C)CC2)c1` (configuration not stated), the Potency was “inactive”. In the case of `Cc1cc2cc(CN(Cc3cccs3)S(=O)(=O)c3ccc4c(c3)OCCO4)c(=O)[nH]c2cc1C`, the Potency is reported as “inactive” and the cell number change is reported as 5.28%. In the case of `O=C(OCC(=O)N1CCCC1)c1c(Cl)ccc(Cl)c1Cl`, the Potency is reported as 2.91 µM (active) and the cell number change is reported as 9.01%. In the case of `CC(=O)N(C)c1nc(N)n(-c2ccccc2)n1`, the Potency is reported as “inactive” and the cell number change is reported as 17.4%. In the case of `COc1ccc(NS(=O)(=O)c2ccc(N3CC(O)=C(c4ccccc4)C3=N)cc2)cc1`, the Potency is reported as “inactive” and the cell number change is reported as 18.3%. With `COc1ccccc1NC(=O)c1ccc2snnc2c1` the Potency was “inactive” and the cell number change was 5.09%. With `CN(C)S(=O)(=O)N1CCC(Oc2cccc(C(=O)NC3CCCCCC3)c2)CC1` the Potency was “inactive”.
